From PubChem BioAssay AID1851 (National Center for Advancing Translational Sciences (NCATS), 2009)
Hit rate of the full screen: of about 16,000 compounds, about 5,800 (36%) were called active. About 23% were inconclusive and are not listed. Calls come from the whole dose curve; as a rule, active = well fitted curve in the direction sought with a large enough effect; inconclusive = small, poorly fitted or top-dose-only effect, or effect the other way; inactive = no such curve, though single readings can be large or run the other way. Some of the results follow.

Target: Cytochrome P450 2C19 (Homo sapiens) (UniProt P33261)
Experiment: Cytochrome panel assay with activity outcomes
Conditions: recombinant CYP, pro-luciferin dealkylation, luminescence, p450-cyp2c19; series mostly up to 57.1 µM
% is set by controls: 0 for no effect and ±100 for the full control effect.

Sequence of Cytochrome P450 2C19 (Homo sapiens) (P33261 whole entry, looked up): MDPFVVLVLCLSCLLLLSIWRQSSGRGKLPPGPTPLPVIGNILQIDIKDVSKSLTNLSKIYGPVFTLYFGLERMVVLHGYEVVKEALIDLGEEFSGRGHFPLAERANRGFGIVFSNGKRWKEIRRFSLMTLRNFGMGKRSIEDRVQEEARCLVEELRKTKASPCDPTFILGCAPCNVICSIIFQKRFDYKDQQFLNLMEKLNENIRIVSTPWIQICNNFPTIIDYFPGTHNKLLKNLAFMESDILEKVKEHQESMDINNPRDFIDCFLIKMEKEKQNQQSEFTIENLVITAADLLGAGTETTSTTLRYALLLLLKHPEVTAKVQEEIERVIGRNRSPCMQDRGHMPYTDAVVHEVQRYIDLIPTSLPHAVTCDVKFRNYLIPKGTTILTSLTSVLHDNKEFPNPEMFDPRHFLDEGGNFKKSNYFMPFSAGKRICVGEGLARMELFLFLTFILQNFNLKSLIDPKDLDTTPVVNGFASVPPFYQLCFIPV

Compound | AC50 | activity, negative = inhibition
O=C(O)c1nc(-c2ccccc2)[nH]c1C(=O)O | 3.16 µM (active) | –
O=[N+]([O-])c1ccc(S(=O)(=O)Cc2ccccc2)c2nonc12 | 3.16 µM (active) | –
CCCNC(=O)OC[C@@H]1O[C@H](CCO/N=C(\C)CCN2CCc3nc(CC)c(CC)cc3C2)C=C[C@@H]1Oc1ccc(OC)cc1 | – | -24.5% [at 11.4 µM] (inactive)
CCNc1ncc2nc(-c3ccc(F)cc3)c(=O)n(CCC#N)c2n1 | inactive | –
CCCn1nnc(NC(=O)c2ccc(-c3cccc(Cl)c3)o2)n1 | 20 µM (active) | –
NCCSS(=O)(=O)CCN | – | 4.15% [at 11.4 µM] (inactive)
CCOc1ccc(-c2nnc3n2N=C(c2ccc(OC)cc2)CS3)cc1 | 4.47 µM (active) | –
Cc1cccc(CNc2ncncc2-c2ccccc2C)c1 | 1 µM (active) | –
CN(C)c1ncc2ncc(=O)n(C3CC3)c2n1 | inactive | –
CCCCn1nnnc1SCC(=O)c1cc(Cl)ccc1OC | 0.0708 µM (active) | –
CCCCCNCc1cccc(Br)c1 | 11.2 µM (active) | –
CCOC(=O)C(NC(C)=O)C(=O)O (configuration not stated) | inactive | –
C[N+]1(C)CCC(OC(=O)C(c2ccccc2)c2ccccc2)CC1 | inactive | –
N=C(N)SCCc1cnc[nH]1 | inactive | –
CN1CCN(c2ncc3nc(-c4cc(F)cc(F)c4)c(=O)n(C4CC4)c3n2)CC1 | inactive | –
Cn1c(C(=O)O)c(CC(=O)NCc2cccnc2)c2ccccc21 | inactive | –
CC(C)CC(C(=O)NCC1CCCO1)N(C(=O)Cn1nnc(-c2ccc(F)cc2)n1)c1cccc(C(F)(F)F)c1 (configuration not stated) | 3.55 µM (active) | –
NC(=NCc1ccccc1)NC(=O)c1nc(Cl)c(N)nc1N | inactive | –
C=C1C(=O)O[C@@H]2[C@H]3O[C@]3(C)CCC=C(C)CC[C@@H]12 | inactive | –

Compound | AC50 | activity, negative = inhibition
Cc1cc(NC(=O)CCCC(=O)OCC(F)(F)C(F)F)cc(C)c1C(=O)O | inactive | –
COc1ccc(CNc2nc(-c3c(C)noc3C)nc3ccccc23)c(OC)c1 | 3.16 µM (active) | –
CCn1c(=O)c2[nH]c(-c3ccccc3)nc2n(CC)c1=O | inactive | –
CC(Oc1ccc(-c2ccccc2)c(F)c1)c1ccn(S(=O)(=O)c2ccc(Cl)cc2)n1 (configuration not stated) | 3.55 µM (active) | –
COc1cccc(NC(=O)C2c3cc(OC)c(OC)cc3C(=O)N(C)C2c2cccnc2)c1 (configuration not stated) | inactive | –
S=c1[nH]nc(CSCc2ccccc2Cl)n1-c1ccccc1 | 0.708 µM (active) | –
CCN1C(=O)c2cccc3c(NC(=O)c4cccc(N5C(=O)CCC5=O)c4)ccc1c23 | inactive | –
CCN(CC)c1ccc(C(=O)OCc2cc(=O)oc3cc(O)ccc23)cc1 | 0.355 µM (active) | –
CCOC(=O)c1cnc2ccc(C)cc2c1Sc1ccccc1C(=O)OC | 1.26 µM (active) | –
CCc1ccc(N/C(SCc2ccccc2C)=C(/C#N)C(=O)NCc2ccco2)cc1 | 2.82 µM (active) | –
CN(C)CCCNC(=O)c1cc2c3ccccc3n(C)c2s1 | inactive | –
COc1cccc(-c2ccc3ncnc(NCc4cccs4)c3c2)c1 | 10 µM (active) | –
CCOC(=O)C1=C(CSc2nc(-c3ccccc3)ccc2C#N)OC(N)=C(C#N)C1c1ccc(OC)cc1 (configuration not stated) | 2.82 µM (active) | –
CC(=O)N(O)CCCCCNC(=O)CCC(=O)N(O)CCCCCNC(=O)CCC(=O)N(O)CCCCCN | inactive | –
COc1ccccc1OCCn1cc(C(=O)c2ccco2)c2ccccc21 | 1 µM (active) | –
NS(=O)(=O)c1ccc(N=Nc2nc3[nH]c(=O)[nH]c(=O)c3[nH]2)cc1 | – | -0.933% [at 11.4 µM] (inactive)
CCOc1ccc(OCCOCCN2CCc3ccccc3C2)cc1 | 14.1 µM (active) | –
Cc1ccc(C)c(S(=O)(=O)N2CCC(c3nc4c(nnn4Cc4ccc(F)cc4)c(=O)[nH]3)CC2)c1 | 4.47 µM (active) | –
C/C(=N\NC(=O)c1ccc(Cl)cc1)c1cccc(NC(=O)C(C)C)c1 | 17.8 µM (active) | –

Compound | AC50 | activity, negative = inhibition
COC(=O)c1ccc(/C=N\NC(=O)c2ccc(C)cc2Cl)cc1 | 5.01 µM (active) | –
CO/N=C(\C)CCN1CCCc2nc(C)c(C)cc21 | – | -7.2% [at 11.4 µM] (inactive)
CN1CCN(c2ncc3nc(-c4cn(C)c5ccccc45)c(=O)n(-c4ccccc4)c3n2)CC1 | inactive | –
CC(C)(C)NC(=O)CN(Cc1cccs1)C(=O)CCC(=O)Nc1nccs1 | 7.94 µM (active) | –
CC(=O)NN1C(=O)c2ccc(Oc3ccc([N+](=O)[O-])cc3)cc2C1=O | inactive | –
Cn1c(=O)n(CC#N)c2ccccc21 | inactive | –
Cc1cccc(NC(=O)CCSc2nc(C)cc(C)n2)c1 | 4.47 µM (active) | –
CC(C)NC(=O)N1CC[C@@]2(CCCN(C(=O)c3csnn3)C2)C1 | inactive | –
O=C(c1cnccn1)N1CCC2(CC1)CN(C(c1ccccc1)c1ccccc1)C2 | inactive | –
Nc1nc(-c2cccnc2)cc(-c2cc(-c3cccnc3)nc(N)n2)n1 | – | -16.6% [at 11.4 µM] (inactive)
N#CC(c1ccc(Cl)cc1)(c1ncc(C(F)(F)F)cc1Cl)N1CCOCC1 (configuration not stated) | 11.2 µM (active) | –
COc1ccc(/C=C2\OC(=O)c3c(OC)cccc32)cc1OC | 8.91 µM (active) | –
Cc1ncc([N+](=O)[O-])n1CC(C)O (configuration not stated) | inactive | –
CS(=O)(=O)N1CCC2(CC1)CN(c1cccc(-c3ccccc3)c1)C2 | inactive | –
Nc1nc(SCc2ccccc2)c2ncn(Cc3ccccc3)c2n1 | 2.51 µM (active) | –
O=c1c(-c2cccc(F)c2)nc2cncnc2n1C1CC1 | inactive | –
Cc1noc(C)c1-c1nc(NCCN2CCOCC2)c2ccccc2n1 | 7.94 µM (active) | –
COc1ccc(N2C(=O)NC(NC(=O)c3ccncc3)(C(F)(F)F)C2=O)cc1 (configuration not stated) | 6.31 µM (active) | –
CCN(CC)S(=O)(=O)c1cc(C(=O)Nc2ccncc2)ccc1Cl | 0.01 µM (active) | –
